Holding throughout (assay): cross-linking mass spectrometry
Assay [1] deals with BCAP31 (UniProt P51572). The conditions noted are these: DSSO.
In assay [2] the target is BLOC1S2 (UniProt Q6QNY1). The conditions noted are these: DMTMM.
The target of assay [3] is KXD1 (UniProt Q9BQD3). The conditions noted are these: DSSO.
Assay [4] concerns the target CLTC (UniProt Q00610).
The target of assay [5] is CEP250 (UniProt Q9BV73). The note with it: DSSO.
Assay [6] has as its target CHP1 (UniProt Q99653). The conditions noted are these: DSSO.
The target of assay [7] is CCDC40 (UniProt Q4G0X9). The note with it: DMTMM.
In assay [8] the target is CDK5RAP2 (UniProt Q96SN8). The note with it: DSSO.
Assay [9] concerns the target CD59 (UniProt P13987). The conditions noted are these: DSSO.
In assay [10] the target is EEA1 (UniProt Q15075). The note with it: DMTMM.
Assay [11] concerns the target PLBD2 (UniProt Q8NHP8). The conditions noted are these: DSSO.
The target of assay [12] is PPT1 (UniProt P50897). The note with it: DSSO.
Assay [13] deals with RAB7A (UniProt P51149). The conditions noted are these: DMTMM.
Assay [14] concerns the target CEP126 (UniProt Q9P2H0). The note with it: DSSO.
The target in assay [15] is MYH11 (UniProt P35749). The conditions noted are these: DSSO.
In assay [16] the target is PRPF8 (UniProt Q6P2Q9). The conditions noted are these: DMTMM.
Assay [17] addresses SNU13 (UniProt P55769). The conditions noted are these: DSSO.
For assay [18], the target named is USP39 (UniProt Q53GS9). The conditions noted are these: DSSO.
For assay [19], the target named is CENPI (UniProt Q92674). The conditions noted are these: DSSO.
Assay [20] has as its target CHMP4B (UniProt Q9H444). The conditions noted are these: DSSO.
Assay [21] concerns the target CCT2 (UniProt P78371). The conditions noted are these: DSSO.
In assay [22] the target is CCT8 (UniProt P50990). The conditions noted are these: DSSO.
Assay [23] concerns the target CHTOP (UniProt Q9Y3Y2). The note with it: DSSO.
The target in assay [24] is THRAP3 (UniProt Q9Y2W1). The note with it: DMTMM.
The target of assay [25] is CHMP3 (UniProt Q9Y3E7). The note with it: DSSO.
For assay [26], the target named is COX4I1 (UniProt P13073). The conditions noted are these: DSSO.
In assay [27] the target is CPVL (UniProt Q9H3G5). The conditions noted are these: DSSO.
The target in assay [28] is LIPA (UniProt P38571). The note with it: DMTMM.
Assay [29] addresses PHF5A (UniProt Q7RTV0). The note with it: DSSO.
For assay [30], the target named is SF3B6 (UniProt Q9Y3B4). The conditions noted are these: DSSO.
Assay [31] addresses CRCP (UniProt O75575). The note with it: DSSO.
Assay [32] concerns the target POLR2H (UniProt P52434). The conditions noted are these: DSSO.
In assay [33] the target is POLR3K (UniProt Q9Y2Y1). The conditions noted are these: DSSO.
The target in assay [34] is CWC15 (UniProt Q9P013). The note with it: DSSO.
The target in assay [35] is DCTN2 (UniProt Q13561). The note with it: DSSO.
Assay [36] has as its target DDX23 (UniProt Q9BUQ8).
Assay [37] addresses DEF8 (UniProt Q6ZN54). The note with it: DSSO.
Assay [38] concerns the target DHCR7 (UniProt Q9UBM7). The conditions noted are these: DSSO.
Assay [39] deals with LCLAT1 (UniProt Q6UWP7). The conditions noted are these: DSSO.
The target of assay [40] is RPN1 (UniProt P04843). The note with it: DSSO.
The target of assay [41] is DNAAF1 (UniProt Q8NEP3). The conditions noted are these: DMTMM.
The target of assay [42] is DYNC1I2 (UniProt Q13409). The note with it: DMTMM.

Sequence of CLTC (Q00610 whole entry): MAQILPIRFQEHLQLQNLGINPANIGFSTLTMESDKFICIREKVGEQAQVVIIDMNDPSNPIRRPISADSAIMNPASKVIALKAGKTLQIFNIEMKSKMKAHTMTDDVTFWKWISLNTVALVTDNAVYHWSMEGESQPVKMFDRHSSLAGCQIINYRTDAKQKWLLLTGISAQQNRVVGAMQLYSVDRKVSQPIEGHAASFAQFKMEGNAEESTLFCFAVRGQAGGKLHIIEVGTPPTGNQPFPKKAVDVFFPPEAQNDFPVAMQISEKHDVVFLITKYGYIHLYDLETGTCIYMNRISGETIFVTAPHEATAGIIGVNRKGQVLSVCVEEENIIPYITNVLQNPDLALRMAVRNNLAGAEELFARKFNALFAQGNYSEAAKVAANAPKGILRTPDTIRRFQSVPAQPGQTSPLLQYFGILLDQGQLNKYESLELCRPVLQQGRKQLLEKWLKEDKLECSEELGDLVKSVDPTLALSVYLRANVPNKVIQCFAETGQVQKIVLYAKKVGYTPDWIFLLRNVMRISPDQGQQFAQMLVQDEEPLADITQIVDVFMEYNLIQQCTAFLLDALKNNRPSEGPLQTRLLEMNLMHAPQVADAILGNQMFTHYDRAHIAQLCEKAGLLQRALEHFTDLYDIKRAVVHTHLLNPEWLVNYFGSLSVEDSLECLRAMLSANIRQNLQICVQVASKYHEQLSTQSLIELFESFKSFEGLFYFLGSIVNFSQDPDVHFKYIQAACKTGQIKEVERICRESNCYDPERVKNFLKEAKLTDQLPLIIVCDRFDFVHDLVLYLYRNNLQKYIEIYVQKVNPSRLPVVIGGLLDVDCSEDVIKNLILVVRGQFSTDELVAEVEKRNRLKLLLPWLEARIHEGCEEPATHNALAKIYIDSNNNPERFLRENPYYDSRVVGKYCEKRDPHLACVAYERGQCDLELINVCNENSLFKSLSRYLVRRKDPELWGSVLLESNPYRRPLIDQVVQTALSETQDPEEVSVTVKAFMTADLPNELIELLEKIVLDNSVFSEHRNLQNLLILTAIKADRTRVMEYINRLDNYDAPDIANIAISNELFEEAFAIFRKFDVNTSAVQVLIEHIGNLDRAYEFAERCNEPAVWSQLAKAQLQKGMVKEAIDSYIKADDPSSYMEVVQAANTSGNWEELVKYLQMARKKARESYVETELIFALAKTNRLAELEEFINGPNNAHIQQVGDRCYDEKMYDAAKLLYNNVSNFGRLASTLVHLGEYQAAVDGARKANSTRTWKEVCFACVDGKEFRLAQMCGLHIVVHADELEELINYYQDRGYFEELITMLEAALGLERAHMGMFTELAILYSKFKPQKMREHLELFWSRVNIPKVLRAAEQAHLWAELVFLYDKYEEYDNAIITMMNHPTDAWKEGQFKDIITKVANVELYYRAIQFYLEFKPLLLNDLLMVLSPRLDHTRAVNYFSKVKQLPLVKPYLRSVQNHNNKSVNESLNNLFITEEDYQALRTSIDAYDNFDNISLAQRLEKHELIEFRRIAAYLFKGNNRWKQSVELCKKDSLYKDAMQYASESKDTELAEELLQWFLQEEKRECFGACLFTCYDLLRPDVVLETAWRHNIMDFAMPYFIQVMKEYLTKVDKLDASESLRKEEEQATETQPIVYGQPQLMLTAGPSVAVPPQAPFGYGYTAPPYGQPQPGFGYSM
Sequence of PGRMC1, O00264 (O00264 whole entry): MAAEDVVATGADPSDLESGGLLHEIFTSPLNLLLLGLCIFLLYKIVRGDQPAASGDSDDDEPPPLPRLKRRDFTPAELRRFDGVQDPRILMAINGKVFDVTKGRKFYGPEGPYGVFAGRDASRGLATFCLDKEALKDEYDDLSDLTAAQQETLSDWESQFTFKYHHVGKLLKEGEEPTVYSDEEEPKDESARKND
Sequence of DDX23 (Q9BUQ8 whole entry): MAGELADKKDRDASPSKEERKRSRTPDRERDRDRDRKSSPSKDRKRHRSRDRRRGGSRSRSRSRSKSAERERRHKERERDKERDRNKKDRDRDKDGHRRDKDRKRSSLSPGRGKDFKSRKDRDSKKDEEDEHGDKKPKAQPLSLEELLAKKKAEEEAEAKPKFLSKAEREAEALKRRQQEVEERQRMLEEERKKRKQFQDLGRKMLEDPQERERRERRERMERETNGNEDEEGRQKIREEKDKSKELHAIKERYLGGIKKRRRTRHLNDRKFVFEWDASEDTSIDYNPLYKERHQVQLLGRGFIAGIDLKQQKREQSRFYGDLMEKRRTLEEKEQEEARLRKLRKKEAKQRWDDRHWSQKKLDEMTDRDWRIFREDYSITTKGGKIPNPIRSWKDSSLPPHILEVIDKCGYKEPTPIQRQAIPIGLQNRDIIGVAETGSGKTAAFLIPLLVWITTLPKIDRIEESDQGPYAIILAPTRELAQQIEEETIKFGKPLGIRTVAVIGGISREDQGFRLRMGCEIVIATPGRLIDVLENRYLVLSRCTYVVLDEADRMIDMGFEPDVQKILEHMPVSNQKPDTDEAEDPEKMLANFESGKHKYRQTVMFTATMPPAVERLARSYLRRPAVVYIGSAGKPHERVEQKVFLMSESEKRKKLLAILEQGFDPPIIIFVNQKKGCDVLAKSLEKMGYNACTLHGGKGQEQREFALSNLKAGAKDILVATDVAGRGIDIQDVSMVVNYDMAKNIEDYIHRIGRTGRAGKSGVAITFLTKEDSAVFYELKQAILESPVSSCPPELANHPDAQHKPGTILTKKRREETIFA
Sequence of SF3B1, O75533 (O75533 whole entry): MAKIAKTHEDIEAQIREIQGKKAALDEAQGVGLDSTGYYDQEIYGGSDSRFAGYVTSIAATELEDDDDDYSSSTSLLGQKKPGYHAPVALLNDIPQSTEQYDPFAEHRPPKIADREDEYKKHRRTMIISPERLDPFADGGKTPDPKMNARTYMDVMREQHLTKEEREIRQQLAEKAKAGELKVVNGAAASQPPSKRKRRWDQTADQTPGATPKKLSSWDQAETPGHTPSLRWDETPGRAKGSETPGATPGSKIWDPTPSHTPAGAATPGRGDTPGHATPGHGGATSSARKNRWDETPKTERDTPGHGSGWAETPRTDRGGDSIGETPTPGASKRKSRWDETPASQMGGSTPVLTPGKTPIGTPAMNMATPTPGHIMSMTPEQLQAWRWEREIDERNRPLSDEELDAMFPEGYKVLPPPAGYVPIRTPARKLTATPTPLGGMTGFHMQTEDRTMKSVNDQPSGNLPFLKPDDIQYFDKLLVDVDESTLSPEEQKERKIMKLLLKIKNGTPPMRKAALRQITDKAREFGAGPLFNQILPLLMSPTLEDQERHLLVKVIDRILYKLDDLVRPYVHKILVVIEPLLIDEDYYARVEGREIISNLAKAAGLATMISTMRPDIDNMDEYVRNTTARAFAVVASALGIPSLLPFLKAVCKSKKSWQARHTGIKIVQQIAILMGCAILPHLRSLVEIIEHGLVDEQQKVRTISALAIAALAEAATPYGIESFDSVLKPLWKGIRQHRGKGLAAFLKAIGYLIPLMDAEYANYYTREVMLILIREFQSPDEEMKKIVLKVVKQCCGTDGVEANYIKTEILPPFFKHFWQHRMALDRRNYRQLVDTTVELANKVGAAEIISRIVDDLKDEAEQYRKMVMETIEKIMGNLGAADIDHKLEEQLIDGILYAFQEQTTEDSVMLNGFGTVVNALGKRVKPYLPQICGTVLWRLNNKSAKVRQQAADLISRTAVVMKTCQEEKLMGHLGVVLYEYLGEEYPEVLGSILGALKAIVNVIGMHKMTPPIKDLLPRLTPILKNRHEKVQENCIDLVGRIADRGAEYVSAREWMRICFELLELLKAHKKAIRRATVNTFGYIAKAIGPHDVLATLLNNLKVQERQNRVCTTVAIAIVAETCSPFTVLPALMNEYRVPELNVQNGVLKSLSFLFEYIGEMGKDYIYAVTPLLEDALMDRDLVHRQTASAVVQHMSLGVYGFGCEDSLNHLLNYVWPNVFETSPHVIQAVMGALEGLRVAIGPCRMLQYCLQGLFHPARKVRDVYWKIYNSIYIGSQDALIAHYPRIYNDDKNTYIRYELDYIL
Sequence of PRPF6, O94906 (O94906 whole entry): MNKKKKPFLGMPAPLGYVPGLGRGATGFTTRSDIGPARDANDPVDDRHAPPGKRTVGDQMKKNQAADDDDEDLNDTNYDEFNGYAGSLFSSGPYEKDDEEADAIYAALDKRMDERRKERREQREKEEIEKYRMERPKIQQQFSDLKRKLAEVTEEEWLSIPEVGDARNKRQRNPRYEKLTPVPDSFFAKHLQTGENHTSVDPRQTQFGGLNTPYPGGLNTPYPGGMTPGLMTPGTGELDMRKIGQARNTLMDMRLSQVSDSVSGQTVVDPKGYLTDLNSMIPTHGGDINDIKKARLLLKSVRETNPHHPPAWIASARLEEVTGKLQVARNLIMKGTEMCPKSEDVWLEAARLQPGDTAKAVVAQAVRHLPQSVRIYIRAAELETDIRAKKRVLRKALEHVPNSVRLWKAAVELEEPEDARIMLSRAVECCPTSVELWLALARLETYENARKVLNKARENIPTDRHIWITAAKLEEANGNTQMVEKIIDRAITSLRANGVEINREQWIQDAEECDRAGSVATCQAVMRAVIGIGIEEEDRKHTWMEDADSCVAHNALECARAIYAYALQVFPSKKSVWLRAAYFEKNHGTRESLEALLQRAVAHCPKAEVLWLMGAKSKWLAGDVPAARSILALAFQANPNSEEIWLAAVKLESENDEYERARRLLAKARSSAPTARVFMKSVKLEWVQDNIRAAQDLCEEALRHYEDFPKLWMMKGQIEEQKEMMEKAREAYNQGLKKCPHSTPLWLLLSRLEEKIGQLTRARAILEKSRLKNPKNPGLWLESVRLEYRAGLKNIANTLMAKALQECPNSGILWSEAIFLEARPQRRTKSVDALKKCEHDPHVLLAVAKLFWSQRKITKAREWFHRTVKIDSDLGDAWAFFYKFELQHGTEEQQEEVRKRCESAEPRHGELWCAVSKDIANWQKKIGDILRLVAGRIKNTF
Sequence of BLOC1S1, P78537 (P78537 whole entry): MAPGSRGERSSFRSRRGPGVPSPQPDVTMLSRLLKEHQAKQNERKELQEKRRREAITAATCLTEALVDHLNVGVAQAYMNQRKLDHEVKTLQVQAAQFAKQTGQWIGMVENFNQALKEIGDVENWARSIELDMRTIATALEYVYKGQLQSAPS

As to EEF1D, P29692, the cross-linked residues entry in assay [1] was “K107 - K199”.

On to BLOC1S1, P78537, for which the values for the cross-linked residues result in [2] and in assay [3] were “K40 - E61” and “K83 - K32”, respectively.

On to PTPN9, P43378, for which the cross-linked residues result in assay [4] (DMTMM) is “E2 - D823”.

Consider CROCC, Q5TZA2, for which the cross-linked residues entry in assay [5] is on record as “K1333 - K660”.

GPAT4, Q86UL3: the cross-linked residues entry in [6] is given as “K426 - K40”.

Turning to PTPRF, P10586, in assay [7], the cross-linked residues entry was “E195 - K1058”.

On to PCNT, O95613, for which the cross-linked residues entry in assay [8] is “K2383 - K1865”.

IGF2R, P11717: the cross-linked residues entry was “K170 - K90” in assay [9]; “K2470 - K245” in assay [4] (DSSO); “K2470 - E1329” in [10]; “K1030 - K367” in assay [11]; “K1104 - K253” in assay [12]; “K2470 - D104” in [13].

CLTA, P09496: the cross-linked residues result in assay [4] (DSSO) was “K156 - K1264”.

PLXNC1, O60486: the cross-linked residues result in assay [4] (DSSO) is “K1347 - K1612”.

For the substance PRPF6, O94906, the cross-linked residues result in assay [14] was “K137 - K501”; in assay [15] it was “K137 - K1842”; in [16], “E100 - K480”; in assay [17], “K775 - K113”; in [18], “K137 - K459”.

As to PDCD6IP, Q8WUM4, the values for the cross-linked residues result in assay [19] and in [20] were “K285 - K618” and “K215 - K207”, respectively.

Regarding TCP1, P17987, the results for the cross-linked residues entry in assay [21] and in assay [22] were “K126 - K46” and “K494 - K466”, respectively.

As for ERH, P84090, the cross-linked residues entry in assay [23] is on record as “K12 - K12”; in [24], “E37 - K527”.

In the case of CHMP2A, O43633, in assay [25], the cross-linked residues result is listed as “K9 - K106”.

Consider COX5B, P10606, for which, in assay [26], the cross-linked residues result is on record as “K86 - K29”.

In the case of CTSD, P07339, the cross-linked residues entry is reported as “K127 - K423” in [27] and “D238 - K304” in [28].

Take SF3B1, O75533: the cross-linked residues entry is “K163 - K423” in assay [27], “K554 - K13” in [29] and “K214 - K7” in assay [30].

Regarding POLR3A, O14802, the cross-linked residues entry is given as “K398 - K34” in assay [31], “K590 - K146” in assay [32] and “K1224 - K96” in [33].

PLRG1, O43660: the cross-linked residues entry in assay [34] is reported as “K363 - K18”.

Turning to SNW1, Q13573, the cross-linked residues result in assay [34] is on record as “K153 - K18”.

Regarding ACTR1A, P61163, the cross-linked residues result in assay [35] was “K361 - K119”.

As to EFTUD2, Q15029, the cross-linked residues result in assay [36] (DMTMM) was “D860 - K196”; in assay [36] (DSSO) it was “K244 - K196”.

For the substance SNRNP200, O75643, in assay [36] (DSSO), the cross-linked residues result was “K14 - K251”.

As to WDR45B, Q5MNZ6, the cross-linked residues result in assay [37] is on record as “K42 - K180”.

SACM1L, Q9NTJ5: the cross-linked residues result in [38] is on record as “K10 - K13”.

Turning to PGRMC1, O00264, the cross-linked residues result in assay [38] is “K102 - K13”; in [39] it was “K105 - K221”; in assay [40] it was “K105 - K524”.

Turning to MSL1, Q68DK7, the cross-linked residues result in assay [41] was “K509 - E532”.

With DYNLL1, P63167, the cross-linked residues result in assay [42] is given as “K36 - E159”.
